Compound activity: PubChem, National Center for Advancing Translational Sciences (NCATS)
Compounds with a hit are over-represented: about 17% of the library has one in this group of screens.
DT40 TDP1 CPT – growth inhibition of DT40 Tdp1-/-;hTDP1 cells with camptothecin (screen for TDP1 inhibitors); chicken DT40 Tdp1-/-;hTDP1 cells + 20 nM CPT, ATP luminescence, 48 h; Potency, µM (titrated, usually from 46.2 µM), inactives show at the highest dose activity change, negative = growth inhibition, hits mostly inhibitors; 420,000 compounds, 12% hits; AID 686979; note: % is set by controls: 0 for no effect and ±100 for the full control effect; nearly all actives have a fitted effect of over 55% in size
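Cell growth measured by CellTiter-Glo luminescence after a minimum 48 h, 37 C compound exposure with 20 nM CPT in Tdp1-knockout DT40 cells stably expressing hTDP1, seeded 400/well; qHTS titration format.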
DT40 TDP1 no CPT – qHTS for Inhibitors of human tyrosyl-DNA phosphodiesterase 1 (TDP1): qHTS in cells in absence of CPT. 420,000 compounds, 15% hits. Potency, µM (doses to about 46.2 µM), inactives show top-dose activity change, negative = growth inhibition, actives largely listed as inhibitors. DT40 Tdp1-/- hTDP1 cells, no CPT, ATP luminescence, 48 h. AID 686978, 2013; note: % is set by controls: 0 for no effect and ±100 for the full control effect; nearly all actives have a fitted effect of over 55% in size
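Seeded 400 DT40-hTDP1 cells/well (vehicle DMSO, no 20 nM CPT); pinned compounds; ≥48 hr at 37 °C; CellTiter-Glo luminescence as viability measure.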
ClpP mod – qHTS Assay for Activators of ClpP. ATP-dependent Clp protease proteolytic subunit (Bacillus subtilis (strain 168)), P80244. 340,000 compounds, 1.9% hits. purified B. subtilis ClpP, FRET peptide cleavage, 20 min. Potency, µM (series often up to 57.5 µM), inactives show top-dose activity change, negative = active; active = well fitted falling curve with a large enough effect; inconclusive = small, poorly fitted or top-dose-only effect; inactive = no such curve, though single readings can be large or run the other way; note: the source files actives as falling curves though it sought activators and does not explain the sign; nearly all actives have a fitted effect of over 65% in size
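FRET quenching reversal measured ClpP activation: 10 microg/mL B. subtilis ClpP at pH 8 with the FRET-FV decapeptide, read at 430 nm after 320 nm excitation. The 20-min minus 0-min signal was scaled between DMSO/no-enzyme wells and ADEP (5.8 microM final).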
TDP1 block – inhibitors of human tyrosyl-DNA phosphodiesterase TDP1 | Q9NUW8 | recombinant TDP1, AlphaScreen DNA substrate cleavage | Potency, µM (series often up to 130 µM), inactives show at the highest dose activity change, negative = inhibition, most hits filed as inhibitors | 350,000 compounds, 0.28% hits | AID 485290; note: % is set by controls: 0 for no effect and ±100 for the full control effect; nearly all actives have a fitted effect of over 40% in size
Target sequence (Q9NUW8 whole entry, looked up): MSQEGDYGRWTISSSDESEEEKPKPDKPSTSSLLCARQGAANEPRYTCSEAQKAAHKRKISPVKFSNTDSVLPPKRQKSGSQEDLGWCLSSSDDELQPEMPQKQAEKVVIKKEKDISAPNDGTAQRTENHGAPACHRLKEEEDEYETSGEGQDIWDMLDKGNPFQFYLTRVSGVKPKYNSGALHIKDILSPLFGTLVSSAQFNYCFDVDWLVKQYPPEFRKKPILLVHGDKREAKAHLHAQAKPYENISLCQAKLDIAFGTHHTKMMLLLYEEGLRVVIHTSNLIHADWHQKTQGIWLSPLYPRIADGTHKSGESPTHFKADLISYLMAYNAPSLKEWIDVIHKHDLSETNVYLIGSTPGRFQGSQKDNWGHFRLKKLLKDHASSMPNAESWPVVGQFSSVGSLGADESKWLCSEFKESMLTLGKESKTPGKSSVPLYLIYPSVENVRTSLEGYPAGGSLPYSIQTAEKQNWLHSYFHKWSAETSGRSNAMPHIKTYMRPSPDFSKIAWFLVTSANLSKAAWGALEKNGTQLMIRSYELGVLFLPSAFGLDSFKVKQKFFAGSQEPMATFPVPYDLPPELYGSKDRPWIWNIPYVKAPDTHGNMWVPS
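Recombinant E. coli-expressed Tdp1 (1 nM) preincubated with compound 15 min at RT, then 5'-biotin/3'-phosphotyrosine-FITC DNA substrate (15 nM) added for 5 min. AlphaScreen beads (10 ug/ml) added, 10 min RT; tyrosine-FITC cleavage read as signal loss.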
An asterisk follows results filed as active; ? = inconclusive; / = no result shown; [ ] = remark or other dose. Unless noted, calls come from the whole dose curve; as a rule, active = well fitted curve in the direction sought with a large enough effect; inconclusive = small, poorly fitted or top-dose-only effect, or another doubt; inactive = no such curve, though single readings can be large; an effect the other way counts as inactive or inconclusive. Potency is the fitted concentration of half-maximal effect.

SMILES	DT40 TDP1 CPT	DT40 TDP1 no CPT	ClpP mod	TDP1 block
COC(=O)C1=C(c2ccc3ccccc3c2)C[C@@H]2CC[C@H]1N2C(=O)N1CCCC1	2.9µM*	3.3µM*	-4%	0%
COC(=O)C1=C(c2ccc(OC)c(OC)c2)C[C@@H]2CC[C@H]1N2C(=O)N1CCC(O)CC1	-10%	-14%	0%	0%
COC(=O)C1=C(c2ccc3ccccc3c2)C[C@@H]2CC[C@H]1N2C(=O)N1CCCCC1	2.3µM*	1.8µM*	0%	1%
Clc1cccc(Cl)c1	/	/	/	12%
CCOc1ccc(NC(=O)c2c(O)[nH]c(=O)[nH]c2=O)cc1	23µM*	16µM*	2%	/
N#Cc1c(Br)n(C2OC(CO)C(O)C2O)c2ncnc(N)c12 (configuration not stated)	1.5µM*	1.2µM*	?	/
O=C(Cc1n[nH]c(=O)c2ccccc12)OCc1c(Cl)cccc1Cl	?	?	/	-4%
Cc1ccc(Cn2cccc(C(=O)Nc3ccc4c(c3)OCCO4)c2=O)cc1	21µM*	16µM*	2%	-3%
Clc1ccccc1C(c1ccccc1)(c1ccccc1)n1cccn1	/	/	/	6%
COC(=O)[C@]1(C)N[C@H](CN(C)S(=O)(=O)c2ccc(-c3ccccc3)cc2)[C@@H]2C(=O)N(Cc3ccccc3)C(=O)[C@@H]21	?	?	0%	0%
Cc1ccc(C(O)(C(=O)OC(C)C)C(O)c2ccc(F)cc2)cc1 (configuration not stated)	?	21µM*	1%	/
COC(=O)C1=C(c2ccc(OC)c(OC)c2)C[C@@H]2CC[C@H]1N2C(=O)N1CCCCC1	8.2µM*	9.2µM*	-2%	2%
Cc1ccc(CNc2cc(C)nc3nc(-c4ccc(C)cc4)nn23)cc1	/	/	37%	3%
CC(=O)OC1CC[C@]2(C)C(CCC3C2CC[C@]2(C)C(C4=CC(=O)OC4)C(OC(C)=O)CC32O)C1 (some centres not stated)	-18%	?	/	8%[56.1 µM]
NC(=O)[C@@H]1CCCN1C(=O)[C@H](Cc1ccccc1)NC(=O)[C@@H]1CCCN1C(=O)[C@@H](N)Cc1ccc(O)cc1	-4%[4.12 µM]	14%[4.12 µM]	/	6%
COC(=O)C1=C(c2ccc3ccccc3c2)C[C@@H]2CC[C@H]1N2C(=O)N1CCC(O)CC1	?	?	0%	1%
COC(=O)C1=C(c2cccc(OC)c2OC)C[C@@H]2CC[C@H]1N2C(=O)N1CCC(O)CC1	7%	0%	-1%	/
COC(=O)C1=C(c2cc3ccccc3o2)C[C@@H]2CC[C@H]1N2C(=O)N1CCOCC1	3.7µM*	/	1%	/
NC(=O)c1c(Br)n(C2OC(CO)C(O)C2O)c2ncnc(N)c12 (configuration not stated)	2.1µM*	1.8µM*	0%	/
COC(=O)C1=C(c2cccc(C#N)c2)C[C@@H]2CC[C@H]1N2C(=O)N1CCC(C)CC1	16µM*	23µM*	1%	0%
CN1CSC(=S)N(C)C1	6.5µM*	4.6µM*	-5%	-9%
CCN1C[C@]2(COC(=O)c3ccccc3N)CC[C@H](OC)C34[C@@H]5C[C@H]6[C@H](OC)[C@@H]5[C@](O)(C[C@@H]6OC)[C@@](O)([C@H]13)[C@@H](OC)[C@@H]42	3%	4%	4%	/
COC(=O)C1=C(c2ccc(-c3ccccc3)c(F)c2)C[C@@H]2CC[C@H]1N2C(=O)N1CCC(O)CC1	15µM*	9.2µM*	-1%	1%
COC(=O)C1=C(c2cccc(C#N)c2)C[C@@H]2CC[C@H]1N2C(=O)NC(C)C	5%	-4%	2%	1%
COC(=O)C1=C(c2ccc(-c3ccccc3)c(F)c2)C[C@@H]2CC[C@H]1N2C(=O)N1CCC(C)CC1	7.3µM*	4.6µM*	-13%	0%
SMILES	DT40 TDP1 CPT	DT40 TDP1 no CPT	ClpP mod	TDP1 block
COc1cc(CNC(=O)CCCC/C=C\C(C)C)ccc1O	?	?	/	3%
Nc1cccc2cccc([N+](=O)[O-])c12	-18%	-29%	16µM*	/
C=C1[C@@H]2C[C@@]3([C@H]1O)[C@H]1C[C@@H]4[C@@]5(C)CC[C@H](O)[C@]4([C@H]1N(CC)C5)[C@H]3C[C@H]2O	/	/	/	13%[21 µM]
Cc1[nH]c2ccccc2c1P(=S)(c1ccccc1)c1ccccc1	/	/	/	0%
O=C(CCl)c1ccccc1	/	/	/	3%
COc1ccc(/C=N\NC(=O)c2cccc(F)c2)cc1COc1ccccc1	0.82µM*	0.65µM*	/	/
COC(=O)C1=C(c2ccccc2)C[C@@H]2CC[C@H]1N2C(=O)N1CCOCC1	?	?	1%	/
COC(=O)C1=C(c2ccc3ccccc3c2)C[C@@H]2CC[C@H]1N2C(=O)N1CCOCC1	?	5.8µM*	-5%	2%
CC(=O)OC1CCC23C(=O)OC45CCC(C6=CC(=O)OC6)C4(C)CCC2C5CCC3(O)C1 (configuration not stated)	12µM*	10µM*	/	9%[56.1 µM]
CC/C=C\C/C=C\C/C=C\C/C=C\C/C=C\CCCC(=O)NC(C)C(=O)O (configuration not stated)	/	/	/	4%
O=C(O)/C=C/CO	-3%	-4%	/	7%
Clc1cc(Cl)c(Cl)c(Cl)c1	/	/	/	1%
COC(=O)C1=C(c2cccc(OC)c2OC)C[C@@H]2CC[C@H]1N2C(=O)N1CCC(C)CC1	?	13µM*	-1%	/
Cc1ccc(Cn2cccc(C(=O)Nc3ccc4c(c3)OCO4)c2=O)cc1	-24%	-17%	1%	3%
CCCCC/C=C\C/C=C\CCCCCCCCCC(=O)NCCO	/	/	/	3%
C=CCn1c(O)c(C(C)=Nc2ccc(C(=O)O)cc2)c(=O)[nH]c1=O	10%	2%	/	/
Cc1ccc2c(=O)n(-c3cccc(Cl)c3)c(=O)[nH]c2c1	?	?	-1%	-5%[12.3 µM]
CC(C)c1nn2c(=O)cc(COC(=O)Cc3ccccc3)nc2s1	-8%	-5%	-1%	7%
C[C@]12CCC(=O)C=C1CCc1ccc(O)cc12	-5%	-19%	/	11%[56.1 µM]
CCN1CC2(COC(=O)c3ccccc3N)CCC(OC)C34C5CC6C(OC)CC(O)(C5C6OC)C(O)(C(OC)C23)C14 (configuration not stated)	-11%	-23%	16µM*	4%
CN1C(=O)NC(=O)/C(=C\C=C\c2ccccc2[N+](=O)[O-])C1=O	?	5.8µM*	/	3%
O=C(Nc1ccc2c(c1)OCCO2)c1cccn(Cc2cccc(F)c2)c1=O	21µM*	23µM*	-1%	3%
CCc1ccc(NC(=O)c2cccn(Cc3cccc([N+](=O)[O-])c3)c2=O)cc1	-19%	21µM*	2%	-3%
COC(=O)C1=C(c2ccc(F)cc2F)C[C@@H]2CC[C@H]1N2C(=O)N1CCC(C)CC1	16µM*	10µM*	2%	0%
